Assay outcomes from PubChem.
Hits are enriched below; roughly 2.4% of the tested compounds scored in any of these assays.
AmpC det inh: inhibitors of E. coli AmpC beta-lactamase with detergent; Potency, µM (doses to about 28.7 µM), for the others: at the top dose activity change, negative = inhibition; P00811; AID 584; purified AmpC, nitrocefin hydrolysis with detergent; 71,000 tested, 0.09% active; active means well fitted curve in the direction sought with a large enough effect; inconclusive means small, poorly fitted or top-dose-only effect; further: on the % scale 0 is the no-effect control and ±100 the full control effect
Target sequence (P00811 whole entry, looked up): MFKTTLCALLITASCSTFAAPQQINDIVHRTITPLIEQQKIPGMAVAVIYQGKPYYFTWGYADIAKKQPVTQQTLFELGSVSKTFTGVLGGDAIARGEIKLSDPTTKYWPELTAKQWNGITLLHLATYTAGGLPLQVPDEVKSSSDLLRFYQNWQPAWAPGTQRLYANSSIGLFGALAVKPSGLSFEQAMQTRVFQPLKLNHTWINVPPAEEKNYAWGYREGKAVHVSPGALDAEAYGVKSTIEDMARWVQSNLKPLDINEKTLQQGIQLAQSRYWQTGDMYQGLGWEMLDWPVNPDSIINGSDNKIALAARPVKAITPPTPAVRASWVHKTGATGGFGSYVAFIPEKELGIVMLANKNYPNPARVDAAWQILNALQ
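E. coli AmpC (5.3 nM) in 20 mM phosphate pH 7.0 with 0.01% Triton X-100, preincubated 15 min RT with compound; nitrocefin (2 uL of 800 uM stock) hydrolysis followed by 480 nm absorbance every 20 s over 4 min.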
SmPrx2 inh: Schistosoma mansoni Prx2 inhibition | S. mansoni Prx2 activity coupled to TGR/GSH (TGR is thioredoxin glutathione reductase), NADPH fluorescence loss, qHTS | Potency, µM | 65,000 tested, 0.07% active
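Coupled assay in which S. mansoni TGR passes NADPH reducing equivalents via glutathione to Prx2, which reduces H2O2. Compounds were preincubated 15 min at room temperature with 25 nM TGR/50 nM Prx2 mix. Kinetic NADPH fluorescence loss (ex 365/em 450 nm) was monitored.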
LT uptake inh: inhibitors of anthrax lethal toxin internalization; Cells, anthrax lethal toxin internalization, FRET ratio (460/530); Potency, µM (highest dose often 40 µM), for the others: at the top dose activity change, negative = inhibition, usual class: inhibitors; 70,000 tested, 0.67% active; AID 912; further: on the % scale 0 is the no-effect control and ±100 the full control effect; nearly all actives have a fitted effect of over 50% in size
AmpC inh no det: blocks E. coli AmpC beta-lactamase in absence of detergent; AmpC nitrocefin hydrolysis, absorbance 480 nm, no detergent; Potency, µM (highest dose often 28.7 µM), inactives show at the top dose activity change, negative = inhibition; 71,000 tested, 1.8% active; AID 585; further: % of control where 0% means no effect
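AmpC, 20 mM phosphate pH 7.0; 15 min cpd preinc, RT; start with nitrocefin (800 uM stock); A480 kinetic read, 20 s intervals, 4 min. No-enzyme wells = negative control.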
Starred values were filed as active, the others as inactive; u = inconclusive; x = not tested or not shown; ! = not confirmed by another sample; [ ] = dose if it differs, or a comment. Unless noted, the call rests on the fitted dose curve. Potency means the concentration at half of the fitted maximal effect.

SMILES | AmpC det inh | SmPrx2 inh | LT uptake inh | AmpC inh no det
CCCCC(CC)COC(=O)COc1ccc(Cl)cc1Cl (stereo not drawn) | 14.3% | x | x | -7.6%
CCCc1nnc(NC(=O)NCCN2C(=O)C3C4C=CC(C4)C3C2=O)s1 (stereo not drawn) | 13.5% | >57 | 2.2% | 3.98µM*[single pt active]
CN1CCc2c(cc(O)c(O)c2Cl)[C@H](c2cccc(Cl)c2)C1 | -2.2% | >57 | 1.3% | 3.3%
NCCc1ccc(S(=O)(=O)O)cc1[N+](=O)[O-] | -1.9%[5.75 µM] | >57 | -0.8%[8 µM] | 3.3%[5.75 µM]
N#CC1=C(N)NC(SCC(=O)Nc2ccccc2)=C(C#N)C12CCCC2 | 6.4% | >57 | 10µM* | -20.5%
CN(C)c1ccc(C(=O)Nc2nc3c(s2)CCCC3)cc1 | -2.2% | >57 | 12.6µM* | 3.8%
Cn1nc(CC(=O)NC2CCCCCC2)c2ccccc2c1=O | 11.4% | >57 | u | 3.16µM*[single pt active]
C=C(C)c1ccccc1 (tested in a mixture with another compound) | -3.7%[5.75 µM] | >57 | -1.9%[8 µM] | -4.1%[5.75 µM]
Cc1cc(NS(=O)(=O)c2ccc(NC(=O)Cc3cccs3)cc2)no1 | -2.5% | >57 | 2.2% | 4.8%
CCOc1cc(C2CC(=O)N3CN(C4CCCCC4)CSC3=C2C#N)ccc1O (stereo not drawn) | 12.5% | >57 | -7.3% | 2.51µM*
CC(C)COC(=O)c1nnsc1NC(=O)Nc1ccccc1 | -1.7% | >57 | -27.4% | 15.8µM*[single pt active]
CCOc1ccc(N(CC(=O)Nc2ccc(C)cc2)S(=O)(=O)c2c(C)noc2C)cc1 | 6.9% | >57 | u | 3.0%
CC(=O)Oc1ccc(C(c2ccc(OC(C)=O)cc2)c2ccccn2)cc1 | 11.7% | >57 | 0.159µM* | 56.9%
CCOC(=O)C1CCCN(c2c(NCCCN(C)c3ccccc3)c(=O)c2=O)C1 (stereo not drawn) | 11.1% | >57 | u | 42.3%
CCOc1ccc(C2C(C#N)=C(N)SC(N)=C2C#N)cc1OCC | -1.0% | >57 | 1.0% | 5.2%
O=c1oc2c(O)c(O)cc3c(=O)oc4c(O)c(O)cc1c4c23 | u | >57 | u | 7.94µM*
CNC(=O)[C@@H]1O[C@@H](n2cnc3c(NCc4cccc(I)c4)ncnc32)[C@H](O)[C@@H]1O | -2.9% | >57 | -8.3% | 62.5%
CN(C)CC(C(=O)c1ccccc1)c1ccccc1 (stereo not drawn) | -2.9% | >57 | 10µM* | -18.7%
NC(N)=N/N=C(\c1ccc(Cl)cc1)C1CC1 | -0.4%[5.75 µM] | >57 | u | -1.9%[5.75 µM]
Cc1ccc2nc(NC(=O)C3CCCN(S(=O)(=O)c4cnc[nH]4)C3)sc2c1 (stereo not drawn) | 3.1% | >57 | u | 2.3%
Cc1nc2c3ccccc3n(CC(=O)c3ccc(F)cc3)c(=O)n2n1 | 13.8% | >57 | u | 3.98µM*[single pt active]
COc1ccc(NC(=O)Nc2cccc(C)n2)cc1 | 9.7% | >57 | -12.6% | 3.98µM*[single pt active]
CCOC(=O)Cc1csc(NC(=O)c2c(-c3ccccc3)noc2C)n1 | -2.8% | x | -0.4% | 24.1%
O=C(NCc1ccc2c(c1)OCO2)Oc1ccccc1 | 12.7% | >57 | -7.9% | 3.98µM*[single pt active]
COc1ccc(S(=O)(=O)Cc2ccc(C(=O)N3CCN(Cc4ccccc4)CC3)o2)cc1 | 12.1% | >57 | -11.5% | 108.6%
SMILES | AmpC det inh | SmPrx2 inh | LT uptake inh | AmpC inh no det
C=C(C#N)C(=O)OCC | 6.7% | x | -8.1% | -9.0%
Oc1ccc([C@@H]2CNCc3sccc32)cc1O | -4.5% | >57 | 0.0% | -7.8%
Cc1cccc(NCc2nc(-c3ccccc3)no2)c1 | 9.7% | >57 | u | 2.51µM*[single pt active]
COc1ccccc1N1CSC2=C(C#N)C(c3ccc(SC)cc3)CC(=O)N2C1 (stereo not drawn) | 10.8% | >57 | u | 2.51µM*
NC(=O)COc1ccc(=O)n(-c2ccccc2)n1 | 10.3% | >57 | -8.0% | 3.98µM*[single pt active]
COc1ccc(OC)c(Nc2nc(-c3cccs3)cs2)c1 | 13.0% | >57 | u | 4.5%
CCOc1ccccc1NC(=O)CCC(=O)Nc1ccc2nc(N3CCN(C)CC3)cc(C)c2c1 | 0.3% | >57 | 12.6µM* | 99.6%
N#C/C(=C\c1ccc(O)c(O)c1)C(=O)Nc1ccccc1 | -4.8% | >57 | 25.1µM* | u
CCOC(=O)N1CCC(NC(=O)C2CCCN(S(C)(=O)=O)C2)CC1 (stereo not drawn) | -4.4% | >57 | u | -5.9%
CN(C)c1oc(-c2ccccc2Cl)nc1C#N | -5.6% | x | 1.4% | 0.9%
Cc1ccc(S(=O)(=O)Cc2ccc(C(=O)N3CCCC3)o2)cc1 | 11.8% | >57 | -5.1% | 3.98µM*[single pt active]
Cc1c(NC(=O)NCCN2C(=O)C3C4C=CC(C4)C3C2=O)c(=O)n(-c2ccccc2)n1C (stereo not drawn) | 15.7% | >57 | 3.2% | 3.98µM*[single pt active]
COc1ccc(S(=O)(=O)Cc2ccc(C(=O)N3CCN(c4ccccn4)CC3)o2)cc1 | 10.9% | >57 | -13.7% | 3.98µM*[single pt active]
